From PubChem BioAssay (NCI)
Compounds without any hit were thinned out: in the full panel of roughly 79,000, 15% have a hit. No stated cut-off is given here; in the data, active means growth inhibition above about 70%; inactive means the rest. Where a SMILES comes first, the peptide text is derived from it. The star is where a group is joined. Boc = CC(C)(C)OC(=O)*; OBn = c1ccc(CO*)cc1

Legend:
[1] = NCI Yeast Anticancer Drug Screen. Data for the rad50 strain (AID 155);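 further: 0% = growth of vehicle-only cultures of the same strain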; details: S. cerevisiae rad50 strain growth inhibition; at 50.0 µM; stronger effect = higher value
In short: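 A DNA repair-deficient yeast mutant serves as the test organism; compound-induced growth inhibition is calculated against vehicle-treated cells.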

[2] = NCI Yeast Anticancer Drug Screen. Data for the mec2-1 strain (AID 157); details: S. cerevisiae mec2-1 strain, at 50.0 µM, stronger effect = higher value
In short: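 Using mec2-1 yeast: add compound, measure growth, express inhibition versus vehicle-treated cultures.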

[3] = NCI Yeast Anticancer Drug Screen. Data for the sgs1 mgt1 strain (AID 161);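 further: 0% = growth of cultures given vehicle only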; details: S. cerevisiae sgs1 mgt1 strain, at 50.0 µM, stronger effect = higher value
In short: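 Compounds are added to genetically altered yeast, and growth is compared with cultures given vehicle alone to give percent inhibition.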

[4] = NCI Yeast Anticancer Drug Screen. Data for the cln2 rad14 strain (AID 165);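 further: 0% = growth equal to vehicle treated cultures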; details: S. cerevisiae cln2 rad14 strain, at 50.0 µM, stronger effect = higher value
In short: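 Yeast strain cln2 rad14, bearing defects in cell cycle control and DNA repair, serves as the test system; values reflect growth inhibition compared with vehicle.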

[5] = NCI Yeast Anticancer Drug Screen. Data for the bub3 strain (AID 167); details: S. cerevisiae bub3 mutant strain, at 50.0 µM, stronger effect = higher value
In short: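 Inhibition values come from growth of compound-treated mutant yeast normalised to vehicle-treated controls.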

[6] = NCI Yeast Anticancer Drug Screen. Data for the mlh1 rad18 strain (AID 175); details: S. cerevisiae mlh1 rad18 strain growth inhibition; at 50.0 µM; stronger effect = higher value
In short: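 Steps: expose repair-defective yeast to compound; measure growth; express inhibition against vehicle-treated controls.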

Measured: growth inhibition

COc1cccc(CCNc2ccncc2N)c1
inactive: [1] -22% | [2] -23.7% | [3] -24.6% | [4] -52.2% | [5] -29.1% | [6] 12.9%

CCC(C(CC(=O)c1ccccc1)c1ccccc1)[N+](=O)[O-] (stereo unspecified)
inactive: [1] 9.7% | [2] -0.65% | [3] 0.6% | [4] -42.3% | [5] 10.2% | [6] -5.65%

NC(=O)C1CCCN(C2OC(COP(=O)(O)OP(=O)(O)OCC3OC(n4cnc5c(N)ncnc54)C(OP(=O)(O)O)C3O)C(O)C2O)C1 (stereo unspecified)
inactive: [1] 5.85% | [2] -15.1% | [3] 15.2% | [4] 1.5% | [5] 16.3% | [6] -0.9%

Brc1ncccn1
inactive: [1] 23.8% | [2] -16.9% | [3] 0.65% | [4] 17.9% | [5] 7.75% | [6] 14.8%

CC1c2c(cc(=O)n(C)c2O)C(=O)N1Cc1ccccc1 (stereo unspecified)
inactive: [1] 2% | [2] 5.75% | [3] 8.7% | [4] -2.6% | [5] 2.45% | [6] -9.4%

CC(C)CCCC(C)C1CCC2C3CC=C4CC(C(=O)O)CCC4C3CCC12C (stereo unspecified)
inactive: [1] 26.8% | [2] 21.6% | [3] 14.1% | [4] 21.2% | [5] -3.5% | [6] 22.6%

CCN(Cc1ccccc1)C(=O)Nc1c(Cl)cccc1Cl
inactive: [1] -13.5% | [2] -30.1% | [3] 1.35% | [4] -1.5% | [5] -9.85% | [6] -4.05%

CC[C@H](/C=C/[C@@H](C)[C@H]1CC[C@H]2[C@@H]3CC[C@@H]4CC(=O)CC[C@]4(C)[C@H]3CC[C@]12C)C(C)C
inactive: [1] 29.9% | [2] -13.8% | [3] 9.6% | [4] 1.15% | [5] 35.5% | [6] 34%

CS(=O)(=O)c1ccc(C=O)cc1
inactive: [1] 12.8% | [2] 6% | [3] 2.25% | [4] -3.8% | [5] -1.4% | [6] 8.3%

O=c1c(SCc2ccccc2)c(N2CCOCC2)cnn1-c1ccccc1
inactive: [1] 28.4% | [2] -1.85% | [3] 22.8% | [4] 30.1% | [5] 22.1% | [6] 7.75%

CC(NC(=O)C(NC(=O)OC(C)(C)C)C(C)C)C(=O)N1CCCC1C(=O)NCC(=O)NC(C(=O)NCC(=O)OCc1ccccc1)C(C)C (stereo unspecified) (Boc-VAPGVG-OBn; configuration not given here)
inactive: [1] -30.1% | [2] -33.4% | [3] -20.9% | [4] 6.85% | [5] -18.9% | [6] -48.4%

O=[N+]([O-])c1cccc(C2CC(c3ccccc3)=NN2c2ccccc2)c1 (stereo unspecified)
inactive: [1] 2.9% | [2] -2.05% | [3] 0.25% | [4] -9.4% | [5] 10.4% | [6] -7.3%

CCC1(c2ccccc2)SC(N)=NC1=O (stereo unspecified)
inactive: [1] 2.15% | [2] 2.75% | [3] -12.8% | [4] -8.45% | [5] 1.05% | [6] -0.6%

CCC(C)(C(=O)O)c1ccccc1 (stereo unspecified)
inactive: [1] 4.1% | [2] -5.85% | [3] -3.95% | [4] -15.1% | [5] -42.5% | [6] 15.7%

O=C(Nc1ccccc1)c1ccc(I)cc1
inactive: [1] 7.05% | [2] -31.7% | [3] 8.3% | [4] -7.35% | [5] 3.95% | [6] -25.3%

CNC(=O)OCc1c(COC(=O)NC)c(-c2ccc(C(C)(C)C)cc2)n(C)c1C
inactive: [1] 3.45% | [2] 12.9% | [3] 5.5% | [4] -2.75% | [5] 15.8% | [6] 22.1%

CN(C)C1CS(=O)(=O)OC2=C1COCC2 (stereo unspecified)
inactive: [1] -16.4% | [2] 9.8% | [3] -0.7% | [4] -3.8% | [5] 15.8% | [6] 2.55%

Cc1ccc(S(=O)(=O)NC(CCC(=O)NN)C(=O)NN)cc1 (stereo unspecified)
inactive: [1] 9.55% | [2] 7.2% | [3] -15.2% | [4] 5.95% | [5] -1.8% | [6] -43.4%

CCCCCCCCCCCCCCCCN(O)C(=O)c1cnc[nH]1
inactive: [1] 29.8% | [2] 26.6% | [3] 30.2% | [4] 25.4% | [5] 11.1% | [6] 22.6%

CCOCc1ccccc1C(O)(c1ccc(OC)cc1)c1ccccc1OC (stereo unspecified)
inactive: [1] 37.6% | [2] 16.3% | [3] 40.9% | [4] 50.8% | [5] 6.85% | [6] 57.4%

CCC12CC(=O)CCC1CCc1ccc(OC)c(OC)c12 (stereo unspecified)
inactive: [1] -14.6% | [2] 15.9% | [3] -2.4% | [4] -7.2% | [5] 18.4% | [6] 22.2%

COc1ccc(C2(CN(C)C)COc3cc(OC)c(OC)cc3C2=O)cc1OC (stereo unspecified)
inactive: [1] 27% | [2] 2.8% | [3] -7% | [4] 27.6% | [5] -2.1% | [6] 13.3%

CC1(C)CC(C2CC(C)(C)CC(C)(C)[C@H]2O)[C@@H](O)C(C)(C)C1 (stereo partly specified)
inactive: [1] -17.3% | [2] -2.3% | [3] -2.1% | [4] -13.2% | [5] -25.8% | [6] -19.9%

CCCCCCCCOCC1S(=O)(=O)OCCOS1(=O)=O
inactive: [1] -48.2% | [2] -17.6% | [3] -50.7% | [4] -53.8% | [5] -24.4% | [6] -2.3%

CN(C)c1ccc(C(=O)C2CCCCC2)cc1
inactive: [1] 29.1% | [2] 7.5% | [3] 13.6% | [4] -4.8% | [5] -5.2% | [6] 21.8%

CC(=O)Oc1c(C)c2c(O)c3c1C1=C(OCOC1=C(C)C3=O)/C(C)=C\C(C)(O)C(O)C(C)C(O)C1C(=O)OC(C(C)C1O)C(C)(O)/C=C/C=C(C)C(=O)N2 (stereo unspecified)
inactive: [1] 16.2% | [2] 3.65% | [3] -10.4% | [4] 8.95% | [5] 9.7% | [6] 5.5%

CCCCCCCCCCCl
inactive: [1] 13.2% | [2] 5.85% | [3] 28.5% | [4] 21.8% | [5] 17.6% | [6] 25%

COc1ccc(C(=O)N2CCOCC2)cc1
inactive: [1] -8% | [2] -16.6% | [3] -0.9% | [4] 31.9% | [5] -3.05% | [6] -10.6%

CN(C)c1cc2ccccc2oc1=O
inactive: [1] 5.3% | [2] -0.75% | [3] -2% | [4] -5.75% | [5] 9% | [6] 6.45%

[N-]=[N+]=CC(=O)C(CN)(Cc1ccccc1)c1ccc(Cl)cc1 (stereo unspecified)
inactive: [1] 35.1% | [2] 1.45% | [3] 9.1% | [4] -31.9% | [5] -9.45% | [6] 9.05%

CC(=O)Nc1ccc(S(=O)(=O)CCN2C(=O)c3ccccc3C2=O)cc1
inactive: [1] -4.55% | [2] -8.85% | [3] 12.3% | [4] -62.5% | [5] 4.35% | [6] -16.8%

CCCCCCCCCCCCC(CC)(C(=O)OCC)C(=O)OCC
inactive: [1] -1.6% | [2] -0.6% | [3] 13% | [4] -59.5% | [5] 1.15% | [6] -2%

NC(=O)c1cc[cH-]c1.[Fe+2].c1cc[cH-]c1
inactive: [1] -10.1% | [2] 9% | [3] -4.75% | [4] -2.05% | [5] 5.35% | [6] 12.9%

CC1CNC(=O)C(=O)N1 (stereo unspecified)
inactive: [1] -14.7% | [2] -1.8% | [3] 1.75% | [4] -13.4% | [5] -10.9% | [6] -8.05%

CCCC1(C)OCC(C)(C)CO1
inactive: [1] -1.05% | [2] 2.45% | [3] -13.3% | [4] -28.8% | [5] 3.85% | [6] 1.9%

CCCCCCCCCCCCCCCCOc1ccc(-c2cc(=O)n(C)n2C)cc1OC
inactive: [1] -14.1% | [2] -27.2% | [3] -9.3% | [4] -0.15% | [5] -8.55% | [6] -16.2%

CCO[C@H]1OC(=O)[C@@H]2C(c3ccc(F)cc3)=NO[C@H]12
inactive: [1] -27.1% | [2] -44.4% | [3] 0.35% | [4] 2.7% | [5] 8.95% | [6] -9.3%

Cc1c(C#N)c(=N)oc2ccccc12
inactive: [1] 7.9% | [2] 7.35% | [3] 22.8% | [4] 14.5% | [5] 18.1% | [6] -31.5%

O=C(O)c1cncc(-c2ccccc2)c1
inactive: [1] 38.2% | [2] 30.7% | [3] 23.4% | [4] 14.1% | [5] 3% | [6] 26%

C=CCNC(=S)N(C)Cc1ccccc1Cl
inactive: [1] -7.2% | [2] 35.5% | [3] 34.8% | [4] -25.9% | [5] 36.4% | [6] 33.6%

CC(CCC(=O)O)(CCC(=O)O)[N+](=O)[O-]
inactive: [1] 0.85% | [2] -1.1% | [3] 12.2% | [4] -6.6% | [5] 12.6% | [6] -8.8%
